Each structure is given as a SMILES string. “And” between values parts separate entries of the source, which are not always exact repeats. Identical values can stand only once. The panel holds about 79,000 compounds, 15% with a hit somewhere; the sample as a whole holds those more often. A number with no mark means an inactive call. The source made the active and inactive calls. Cut-off read from the data, not from the text of the source: active = growth inhibition above about 70%; inactive = the rest.

Assay [1] in a line: NCI Yeast Anticancer Drug Screen. Data for the rad50 strain (AID 155).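 Note: 0% = growth of vehicle-only cultures of the same strain.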 Conditions: S. cerevisiae rad50 strain growth inhibition, active compounds read high; at 50.0 µM unless noted. In outline:
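Relative growth inhibition (compound vs vehicle) was measured in yeast with a defined repair-gene alteration.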

The nature of assay [2]: NCI Yeast Anticancer Drug Screen. Data for the mec2-1 strain (AID 157). The following applies: S. cerevisiae mec2-1 strain, active compounds read high; at 50.0 µM unless noted. Summed up:
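Growth inhibition is read against vehicle-treated controls after compound exposure of the mec2-1 yeast strain, which is defective in DNA damage repair or cell cycle control.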

Assay [3] is described as follows: NCI Yeast Anticancer Drug Screen. Data for the sgs1 mgt1 strain (AID 161).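 Note: 0% = growth of cultures given vehicle only.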 The following applies: S. cerevisiae sgs1 mgt1 strain, active compounds read high; at 50.0 µM unless noted. In outline:
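Compounds are added to genetically altered yeast, and growth is compared with cultures given vehicle alone to give percent inhibition.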

Assay [4] is described as follows: NCI Yeast Anticancer Drug Screen. Data for the cln2 rad14 strain (AID 165).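 Note: 0% = growth equal to vehicle treated cultures.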 The following applies: S. cerevisiae cln2 rad14 strain, active compounds read high; at 50.0 µM unless noted. In outline:
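Growth inhibition, relative to vehicle-treated controls, is the read-out. The test organism is a yeast strain with defined genetic alterations, cln2 rad14.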

Assay [5] in a line: NCI Yeast Anticancer Drug Screen. Data for the bub3 strain (AID 167). Conditions: S. cerevisiae bub3 mutant strain, active compounds read high; at 50.0 µM unless noted. Summed up:
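Screening used yeast with an engineered genetic alteration affecting cell cycle control. Compound-exposed cultures were compared with vehicle cultures, and reduced growth was taken as inhibition.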

Assay [6] is described as follows: NCI Yeast Anticancer Drug Screen. Data for the mlh1 rad18 strain (AID 175). Conditions: S. cerevisiae mlh1 rad18 strain growth inhibition, active compounds read high; at 50.0 µM unless noted. Summed up:
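Cells of a genetically altered yeast strain, deficient in DNA damage repair, were treated with compound. Their growth was then compared with that of vehicle-treated cultures to give inhibition.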

In the case of `Cc1ccnc(NCCCNc2nccc(C)n2)n1`, the growth inhibition is 22.6% in assay [1]; -1.4% in assay [2]; 14.1% in assay [3]; 36.8% in assay [4]; 5.2% in assay [5]; 22.3% in assay [6].
As for `Cc1nc(Nc2cccc(Cl)c2)c2cnn(-c3ccc(Cl)cc3)c2n1`, the growth inhibition is -2.5% in assay [1]; -0.25% in assay [2]; 1.1% in assay [3]; -41.4% in assay [4]; -0.45% in assay [5]; -4.35% in assay [6].
On to `CCC(=O)C1(C)OC1C(C)CC(C)C1OC(=O)CC2(O)CC=C(C)C(O2)/C(C)=C/CCCC(OC2CC(OC(N)=O)C(O)C(C)O2)/C=C/C(C)C(O)C1C` (stereo not given), for which the growth inhibition in assay [1] was 78% (active); in assay [2], 83.5% (active); in assay [3], 82.5% (active); in assay [4], 84.5% (active); in assay [5], 85.2% (active); in assay [6] it was 83.2% (active).
Consider `CC(=O)NNS(=O)(=O)c1ccccc1`, for which the growth inhibition in assay [1] was 8.1%; in assay [2], 28.6%; in assay [3], 4.15%; in assay [4], -1.15%; in assay [5] it was -17.9%; in assay [6] it was 16.8%.
On to `N#CCc1nc(-c2cc3ccc(O)cc3oc2=O)cs1`, for which the growth inhibition was 19.1% in assay [1]; 8.45% in assay [2]; -25.9% in assay [3]; 2.8% in assay [4]; -12.4% in assay [5]; -40.8% in assay [6].
As to `COc1ccc(C(CC(=O)C(C)(C)CN2CCCCC2)SCCS(=O)(=O)O)cc1` (stereo not given), the growth inhibition in assay [1] is -2.75%; in assay [2] it was -4.9%; in assay [3] it was -3.15%; in assay [4], 2.85%; in assay [5] it was -1.6%; in assay [6] it was 4.15%.
As for `CCCC(=O)n1ccc2ccccc21`, the growth inhibition in assay [1] was -14.8%; in assay [2], -37.6%; in assay [3] it was 7.45%; in assay [4], 13.4%; in assay [5], -12.9%; in assay [6] it was 1.6%.
Regarding `CC(=Nc1cccc(Cl)c1)c1ccncc1`, the growth inhibition in assay [1] was -44%; in assay [2] it was -10.2%; in assay [3], -24.6%; in assay [4], -21.2%; in assay [5], -6.05%; in assay [6], -10.8%.
`CSc1nc2c([nH]1)c(=O)n(C)c(=S)n2C`: the growth inhibition is 4.95% in assay [1]; 6.05% in assay [2]; -0.85% in assay [3]; 12.1% in assay [4]; 0.4% in assay [5]; -4.25% in assay [6].
For `CC(NC(=O)CNC(=O)OCc1ccccc1)C(=O)O` (stereo not given), the growth inhibition in assay [1] was 3.55%; in assay [2], 9.35%; in assay [3], 11.6%; in assay [4], -0.35%; in assay [5], 8.1%; in assay [6], -10.1%.
Turning to `Cc1ccc(=O)[nH]n1`, the growth inhibition in assay [1] is -3.25% and -31.6%; in assay [2], -21.7% and -16.3%; in assay [3], -9.8% and -17.8%; in assay [4] it was -8.35% and -28.9%; in assay [5], -16.1% and -27.5%; in assay [6], 3.75% and -20%.
As to `COc1cccc(C)c1NC(=O)NCCCl`, the growth inhibition in assay [1] is 17.6%; in assay [2], 1.05%; in assay [3] it was 13.2%; in assay [4], -25.2%; in assay [5], 12.1%; in assay [6] it was 5.05%.
With `O=C(Nc1ccc(Cl)c(Cl)c1)Oc1cccc(NC(=S)Nc2ccccc2)c1`, the growth inhibition in assay [1] is 36.9%; in assay [2], 90.2% (active); in assay [3], 93% (active); in assay [4] it was 91.5% (active); in assay [5], 69.8%; in assay [6], 94.7% (active).
`COC(=O)/C=C/c1cccnc1`: the growth inhibition was -16.4% in assay [1]; -28.6% in assay [2]; -36.1% in assay [3]; -22.7% in assay [4]; -10.3% in assay [5]; -12.3% in assay [6].
For `CCOC(=O)C(CCCCNC(=O)CC)NC(=O)CC` (stereo not given), the growth inhibition in assay [1] is 3.5%; in assay [2] it was 1.3%; in assay [3], 3.3%; in assay [4], 3.55%; in assay [5], 11.2%; in assay [6], 2.65%.
In the case of `Cc1nc2c(N)n[nH]c(=O)n2n1`, the growth inhibition is -20.9% in assay [1]; -14.4% in assay [2]; -19.2% in assay [3]; -54% in assay [4]; 7.15% in assay [5]; -4.7% in assay [6].
In the case of `CC(O)C(O)CC(/C=N/NC(=O)c1ccccc1)=N/NC(=O)c1ccccc1` (stereo not given), the growth inhibition was 3.55% in assay [1]; 4.25% in assay [2]; -14.6% in assay [3]; -7.55% in assay [4]; -0.75% in assay [5]; 2.8% in assay [6].
Take `C=C1C2CCC3(CCC4C5(C)CCCC4(C=[N+](CCO)C5)C3C2)C1O` (stereo not given): the growth inhibition in assay [1] was -20.7%; in assay [2], -22.5%; in assay [3], -27.9%; in assay [4], 14.1%; in assay [5], -17.6%; in assay [6], -28.6%.
Consider `Cn1c(NN)nc2ccccc2c1=O`, for which the growth inhibition is -33.7% in assay [1]; -3.25% in assay [2]; -26.9% in assay [3]; 5.55% in assay [4]; -16.9% in assay [5]; -27.8% in assay [6].
On to `O=c1[nH]cnc2c1ccc1[nH]ncc12`, for which the growth inhibition in assay [1] is 9.45%; in assay [2], 0.2%; in assay [3] it was -3.35%; in assay [4], -42.2%; in assay [5] it was -1.05%; in assay [6] it was 5.4%.
